# About 3,300 (8.5%) of roughly 39,000 compounds were called active. Shown is part of a subset that was picked to be rich in actives.
# Tested on: HepG2
# Assay: cytotoxicity call (relative viability < 0.9)
# Conditions: 10 µM
row,SMILES,cytotoxicity call
1,COc1cc(CO)cc(I)c1O[C@H]1C=C(C(=O)NCCO)C[C@@H](NCc2ccc(F)cc2)[C@@H]1O,inactive
2,COCC(=O)N(C)C[C@H]1Oc2cc(-c3ccc(C#N)cc3)ccc2S(=O)(=O)N([C@H](C)CO)C[C@@H]1C,inactive
3,COc1ccc(NC(=O)N2C[C@H](O)COC[C@@H]3O[C@H](CC(=O)NC4Cc5ccccc5C4)CC[C@H]32)cc1,inactive
4,Cc1ccc(S(=O)(=O)N(C)C[C@@H]2OCCCC[C@@H](C)Oc3ccc(NC(=O)Nc4c(C)noc4C)cc3C(=O)N([C@@H](C)CO)C[C@@H]2C)cc1,inactive
5,COc1ccccc1S(=O)(=O)N[C@H]1CC[C@@H](CCNC(=O)C2CCOCC2)O[C@H]1CO,inactive
6,O=S(=O)([O-])c1cc(I)c(O)c2ncccc12.[Na+],active
7,COc1cc(-c2coc3cc(OCc4ccccc4)c(OC)c(O)c3c2=O)cc(OCc2ccccc2)c1OC,inactive
8,NC(=O)CSCC(=O)Nc1ccccc1F,inactive
9,C[C@H](CO)N1C[C@H](C)[C@@H](CN(C)S(=O)(=O)c2ccc(F)cc2)OCCCC[C@H](C)Oc2ccc(NC(=O)Nc3ccc4c(c3)OCO4)cc2C1=O,inactive
10,COc1ccc(S(=O)(=O)Nc2ccc3c(c2)CC(=O)N([C@H](C)CO)C[C@H](C)[C@@H](CN(C)C(=O)Nc2c(C)noc2C)O3)cc1,inactive
11,CC(C)NC(=O)N(C)C[C@@H]1Oc2c(NS(=O)(=O)c3cn(C)cn3)cccc2C(=O)N([C@H](C)CO)C[C@H]1C,inactive
12,COc1ccc(S(=O)(=O)N(C)C[C@@H]2Oc3ccc(NS(=O)(=O)c4ccc(C)cc4)cc3C(=O)N([C@H](C)CO)C[C@H]2C)cc1,inactive
13,N#Cc1ccc[nH]c1=O,inactive
14,CC(C)NC(=O)N(C)C[C@@H]1Oc2cc(C#Cc3ccccn3)ccc2S(=O)(=O)N([C@@H](C)CO)C[C@H]1C,inactive
15,C[C@@H]1CN([C@@H](C)CO)C(=O)c2cc(NC(=O)CCCN(C)C)ccc2O[C@H]1CN(C)C(=O)Nc1ccc(F)cc1,inactive
16,C[C@@H]1CCCCO[C@@H](CN(C)C(=O)Nc2cccc3ccccc23)[C@H](C)CN([C@H](C)CO)C(=O)c2cc(NC(=O)CCC(F)(F)F)ccc2O1,inactive
17,O=C(N[C@H](c1ccc(F)cc1)c1ccc2ccccc2n1)C1CCN(Cc2ccc(Oc3ccccc3)cc2)CC1,active
18,C[C@@H]1CN([C@H](C)CO)C(=O)c2cc(NC(=O)Nc3ccccc3)ccc2O[C@@H](C)CCCCO[C@H]1CN(C)C(=O)NC1CCCCC1,active
19,COc1ccc(C#Cc2ccc3c(c2)[C@]2(C(=O)N3)[C@H](c3ccccc3OCCO)N3[C@H](c4ccccc4)[C@H](c4ccccc4)OC(=O)[C@H]3[C@@H]2C(=O)N2CCc3cc(OC)c(OC)cc3C2)cc1,inactive
20,C[C@@H]1CCCn2nncc2COCCNC1=O,inactive
21,C[C@@H]1CN([C@@H](C)CO)C(=O)CCCn2cc(nn2)CO[C@H]1CN(C)S(=O)(=O)c1cccc(C#N)c1,inactive

row,SMILES,cytotoxicity call
1,C[C@@H]1CCCCO[C@@H](CN(C)Cc2ccc(C(F)(F)F)cc2)[C@@H](C)CN([C@H](C)CO)C(=O)c2cc(NS(=O)(=O)c3ccc(Cl)cc3)ccc2O1,active
2,CO[C@H](CN(C)C(=O)Nc1ccc(C(F)(F)F)cc1)[C@H](C)CN(Cc1ccccc1Cl)[C@@H](C)CO,inactive
3,COc1ccc(CN(C)C[C@H]2OCCCC[C@H](C)Oc3ccc(NS(=O)(=O)c4ccc(F)cc4)cc3C(=O)N([C@H](C)CO)C[C@@H]2C)cc1,inactive
4,C[C@@H]1CN([C@H](C)CO)C(=O)Cc2cc(NS(=O)(=O)c3ccc(F)cc3)ccc2O[C@H]1CN(C)Cc1ccncc1,inactive
5,C[C@H]1CCCCO[C@@H](CN(C)S(=O)(=O)c2ccc(F)cc2)[C@@H](C)CN([C@@H](C)CO)C(=O)c2cc(NC(=O)CCC(F)(F)F)ccc2O1,inactive
6,C[C@H](CO)N1C[C@H](C)[C@@H](CN(C)C(=O)Nc2cccc3ccccc23)Oc2c(NC(=O)Nc3cccc4ccccc34)cccc2C1=O,inactive
7,CCCCCCCCNC(C)C(O)c1ccc(SC(C)C)cc1 (configuration not stated),active
8,C[C@@H]1CCCCO[C@H](CN(C)C(=O)Nc2cccc3ccccc23)[C@H](C)CN([C@H](C)CO)C(=O)c2cc(NS(C)(=O)=O)ccc2O1,active
9,COc1ccc(NC(=O)Nc2ccc3c(c2)C(=O)N([C@H](C)CO)C[C@H](C)[C@H](CN(C)Cc2ccc(C(=O)Nc4ccccc4N)cc2)O3)cc1,inactive
10,CC(C)NC(=O)Nc1ccc2c(c1)C(=O)N([C@H](C)CO)C[C@@H](C)[C@@H](CN(C)S(=O)(=O)c1ccc(Cl)cc1)O2,inactive
11,COc1ccc(S(=O)(=O)N(C)C[C@H]2Oc3ccc(NC(=O)CCC(F)(F)F)cc3CC(=O)N([C@H](C)CO)C[C@H]2C)cc1,inactive
12,C[C@@H]1CN([C@H](C)CO)C(=O)c2cc(NC(=O)Nc3ccc(C(F)(F)F)cc3)ccc2O[C@H]1CN(C)C(=O)Nc1cccc2ccccc12,active
13,COc1ccc(S(=O)(=O)N(C)C[C@@H]2OCc3cnnn3CCCC(=O)N([C@H](C)CO)C[C@H]2C)cc1,inactive
14,CCCN(C)C[C@@H]1Oc2cc(C#Cc3ccc(OC)cc3)ccc2S(=O)(=O)N([C@H](C)CO)C[C@@H]1C,inactive
15,COc1ccc(COC[C@]23NC(=S)N[C@H](c4ccccc4O2)[C@H]3CO[Si](C)(C)C(C)(C)C)cc1,inactive
16,C[C@@H]1CCCCO[C@H](CN(C)S(=O)(=O)c2ccc(F)cc2)[C@@H](C)CN([C@H](C)CO)C(=O)c2cc(NS(=O)(=O)c3ccc(Cl)cc3)ccc2O1,inactive
17,C[C@@H]1CN([C@H](C)CO)C(=O)CCCn2nncc2CO[C@H]1CN(C)C(=O)Nc1ccc(C(C)(C)C)cc1,inactive
18,C[C@@H]1CCCCO[C@H](CN(C)S(=O)(=O)c2ccccc2)[C@@H](C)CN([C@@H](C)CO)C(=O)c2cc(NS(C)(=O)=O)ccc2O1,inactive
19,C[C@@H]1CCCCO[C@@H](CN(C)Cc2ccc(C(=O)O)cc2)[C@H](C)CN([C@@H](C)CO)C(=O)c2cc(NC(=O)c3ccccc3)ccc2O1,inactive
20,CC(C)CC#Cc1ccc2c(c1)O[C@@H](CN(C)C(=O)c1cccnc1)[C@@H](C)CN([C@H](C)CO)S2(=O)=O,inactive
21,O=C(C[C@H]1C=C[C@@H](NC(=O)CN2CCOCC2)[C@@H](CO)O1)NCc1cccc(F)c1,inactive

row,SMILES,cytotoxicity call
1,CC(=O)N1CCC2(CC1)NC(=O)NC2=O,inactive
2,CC(=O)OC1(C(C)=O)CCC2C3CC(C)C4=CC(=O)CCC4(C)C3CCC21C (configuration not stated),inactive
3,C[C@@H]1CCCCO[C@H](CN(C)C(=O)Cc2ccccc2)[C@@H](C)CN([C@H](C)CO)C(=O)c2cc(NC(=O)Nc3ccc(F)cc3)ccc2O1,inactive
4,CC[C@@H](C)SSc1ncc[nH]1,inactive
5,C[C@@H]1CCCCO[C@H](CN(C)Cc2ccc(Cl)c(Cl)c2)[C@H](C)CN([C@H](C)CO)C(=O)c2cc(NS(=O)(=O)c3cccs3)ccc2O1,inactive
6,C[C@H]1CCCCO[C@H](CN(C)C(=O)Nc2cccc3ccccc23)[C@@H](C)CN([C@@H](C)CO)C(=O)c2cc(NS(=O)(=O)c3ccc(F)cc3)ccc2O1,active
7,O=C(CN1CCOCC1)N/N=C/c1ccc([N+](=O)[O-])o1,inactive
8,C[C@@H]1CN([C@H](C)CO)C(=O)c2cc(NS(=O)(=O)c3ccc(Cl)cc3)ccc2O[C@@H](C)CCCCO[C@@H]1CN(C)Cc1ccccc1,inactive
9,C[C@@H]1CCCCO[C@@H](CN(C)Cc2ccc(Cl)c(Cl)c2)[C@H](C)CN([C@H](C)CO)C(=O)c2cc(NC(=O)c3ccccc3)ccc2O1,inactive
10,COC[C@H](NC(=O)c1cnc(C)s1)C(=O)N[C@@H](COC)C(=O)N[C@@H](Cc1ccccc1)C(=O)[C@@]1(C)CO1,active
11,CC(C)[Si]1(C(C)C)OCc2cc(-c3ccc(-c4ccc(Cl)c(Cl)c4)o3)nc(-c3ccc(Oc4ccccc4)cc3)c21,inactive
12,C[C@@H]1CCCCO[C@H](CN(C)C(=O)Nc2cccc3ccccc23)[C@H](C)CN([C@H](C)CO)C(=O)c2cc(NS(=O)(=O)c3cccs3)ccc2O1,active
13,C[C@H]1CN([C@@H](C)CO)S(=O)(=O)c2ccc(-c3cccc(C(=O)N(C)C)c3)cc2O[C@@H]1CN(C)C(=O)Cc1ccccn1,inactive
14,O=C1CC[C@@H](C(=O)O)N1,inactive
15,C[C@@H]1CN([C@@H](C)CO)C(=O)c2cccc(NC(=O)c3ccncc3)c2O[C@@H]1CN(C)Cc1ccc2c(c1)OCO2,inactive
16,Cc1ccc(S(=O)(=O)N(C)C[C@H]2Oc3c(NS(=O)(=O)c4ccc(F)cc4)cccc3C(=O)N([C@H](C)CO)C[C@@H]2C)cc1,inactive
17,COc1cccc(S(=O)(=O)Nc2ccc3c(c2)[C@H]2C[C@H](CC(=O)N4CCCCC4)O[C@H](CO)[C@H]2O3)c1,inactive
18,N[C@H]1[C@H](CCCCC(=O)O)SC[C@@H]1N,inactive
19,C[C@@H]1CC[C@@]2(OC1)O[C@H]1C[C@H]3[C@H]4C[C@@H](O)[C@H]5C[C@@H](O[C@@H]6O[C@H](CO)[C@H](O[C@@H]7O[C@H](CO)[C@@H](O)[C@H](O[C@@H]8OC[C@@H](O)[C@H](O)[C@H]8O)[C@H]7O[C@@H]7O[C@H](CO)[C@@H](O)[C@H](O)[C@H]7O)[C@H](O)[C@H]6O)CC[C@]5(C)[C@@H]4CC[C@]3(C)[C@H]1[C@@H]2C,active
20,CC(=O)N[C@H]1[C@@H](OCc2ccccc2)O[C@H](C(=O)O)[C@@H](OC(C)=O)[C@@H]1OC(C)=O,inactive

# Source: the antibiotic and cytotoxicity screens of Wong et al. (2023)
